Bioassay records as filed in PubChem.
The list is not random: actives were taken first. Their share in the collection is about 3.5%.
BoNT-F LC inh: inhibitors of Botulinum neurotoxin F light chain protease; 0.22% of 360,000 active; inhibition, % at 10 µM; Multiplex microsphere protease cleavage assay, flow cytometry; AID 588497; in the data active means inhibition above about 35%, passing the limit was not always enough; inconclusive means no clear call, values can overlap the other calls
BH1578 lux ind: inducers of Vibrio cholerae quorum light production without autoinducers. V. cholerae BH1578 lux reporter, luminescence, 6 h. 0.16% of 350,000 active. activation, % at 18.7 µM. AID 588436; in the data active means activation mostly above about 9.7%, no sharp cut-off; inconclusive means no clear call, values can overlap the other calls; inactive means mostly below about 3.7%
BoNT A protease: BoNT A light chain protease inhibition; multiplex microsphere protease substrate cleavage, flow cytometry; inhibition, % at 10 µM; 0.17% of 360,000 active
Anthrax LF inh2: inhibitors of Bacillus anthracis lethal factor protease | multiplex microsphere protease cleavage assay, LF | AID 588501 | inhibition, % at 10 µM | 0.12% of 360,000 active | P15917
Target sequence (P15917 whole entry, looked up): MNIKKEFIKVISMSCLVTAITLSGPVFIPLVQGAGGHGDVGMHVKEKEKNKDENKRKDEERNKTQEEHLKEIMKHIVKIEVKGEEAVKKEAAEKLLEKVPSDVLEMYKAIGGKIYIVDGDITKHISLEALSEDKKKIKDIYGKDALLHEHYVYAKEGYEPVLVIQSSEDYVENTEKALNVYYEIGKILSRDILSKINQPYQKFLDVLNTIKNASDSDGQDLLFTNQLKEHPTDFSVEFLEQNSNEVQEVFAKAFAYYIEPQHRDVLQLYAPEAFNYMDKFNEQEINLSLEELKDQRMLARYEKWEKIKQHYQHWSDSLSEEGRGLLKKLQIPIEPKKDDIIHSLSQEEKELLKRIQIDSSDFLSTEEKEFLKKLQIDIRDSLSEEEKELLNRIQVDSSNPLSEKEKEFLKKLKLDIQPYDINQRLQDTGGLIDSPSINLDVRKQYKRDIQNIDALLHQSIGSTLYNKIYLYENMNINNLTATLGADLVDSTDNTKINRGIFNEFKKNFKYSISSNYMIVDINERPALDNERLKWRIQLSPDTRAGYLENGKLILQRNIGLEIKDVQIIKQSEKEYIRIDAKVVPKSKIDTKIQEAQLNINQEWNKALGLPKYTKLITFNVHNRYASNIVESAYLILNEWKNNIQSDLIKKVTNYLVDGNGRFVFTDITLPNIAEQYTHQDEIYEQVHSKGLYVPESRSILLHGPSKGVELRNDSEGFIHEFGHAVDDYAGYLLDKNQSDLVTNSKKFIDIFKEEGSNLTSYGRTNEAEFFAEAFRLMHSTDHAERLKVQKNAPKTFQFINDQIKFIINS
Bead autofluor: counter-screen for toxin protease inhibitors: compound fluorescence. compound autofluorescence counterscreen, microsphere flow cytometry; active compounds read high. fluorescence intensity (concentration not given with the values). 3.1% of 360,000 active; in the data active means fluorescence intensity above about 16000; inconclusive means no clear call, values can overlap the other calls
A number is an active result. Unless noted, no stated cut-off is given here; in the data, active means inhibition above about 30%; inconclusive means no clear call, values can overlap the other calls; inactive means below that.

Screening O=C(CCn1c(=O)[nH]c2ccsc2c1=O)N1CC(=O)N(CCc2ccccc2)C(=O)C1 returned BoNT-F LC inh inactive, BH1578 lux ind inactive, BoNT A protease inconclusive, Anthrax LF inh2 inactive and Bead autofluor 23732.
`CCC(/C=C1\Sc2ccc(OC)cc2N1CC)=C\c1sc2ccc(OC)cc2[n+]1CCCS(=O)(=O)[O-]` gave BoNT-F LC inh inactive, BH1578 lux ind inactive, BoNT A protease 100, Anthrax LF inh2 48 and Bead autofluor inactive.
`NC(Cc1ccc(C(F)(F)F)cc1)c1csc(Nc2ccc(C(=O)NCc3ccco3)cn2)n1` (stereo not drawn) gave BoNT-F LC inh inactive, BH1578 lux ind inactive, BoNT A protease inactive, Anthrax LF inh2 inactive and Bead autofluor inactive.
Screening Cn1c(=O)c2c(ncn2CC(=O)OCC(=O)NC2CCCc3ccccc32)n(C)c1=O (stereo not drawn) returned BoNT-F LC inh inactive, BH1578 lux ind inactive, BoNT A protease inconclusive, Anthrax LF inh2 inactive and Bead autofluor 22870.
Screening COc1nc(N/N=C/c2ccccc2F)nc(N2CCCCC2)n1 returned BoNT-F LC inh inactive, BH1578 lux ind inactive, BoNT A protease inactive, Anthrax LF inh2 inactive and Bead autofluor 22376.
For Cc1ccc(OCC(=O)NCCNC(=O)c2cccnc2)cc1C the results were BoNT-F LC inh inactive, BH1578 lux ind inactive, BoNT A protease inactive, Anthrax LF inh2 inactive and Bead autofluor inactive.
CCOC(=O)CSc1nnc(CNC(=O)c2ccc(S(=O)(=O)N3CCCC3)cc2)n1C was read as BoNT-F LC inh inactive, BH1578 lux ind inactive, BoNT A protease inactive, Anthrax LF inh2 inactive and Bead autofluor 22679.
`CC(NC(=O)c1csc2ccccc12)C1CCCO1` (stereo not drawn) gave BoNT-F LC inh inactive, BH1578 lux ind inactive, BoNT A protease inconclusive, Anthrax LF inh2 inactive and Bead autofluor 16909.
Cc1cc(C)nc(NS(=O)(=O)c2ccc(N3C(=O)C4CC=C(Cl)CC4C3=O)cc2)n1 (stereo not drawn) was read as BoNT-F LC inh inactive, BH1578 lux ind inactive, BoNT A protease inactive, Anthrax LF inh2 inactive and Bead autofluor 18775.
For CCCCn1c(CN2CCN(c3cccc(Cl)c3)CC2)nc2c1c(=O)[nH]c(=O)n2C the results were BoNT-F LC inh inactive, BH1578 lux ind inactive, BoNT A protease inactive, Anthrax LF inh2 inactive and Bead autofluor inactive.
Screening N#C/C(=C(/O)c1ccc(Cl)c([N+](=O)[O-])c1)c1nc2ccccc2[nH]1 returned BoNT-F LC inh inactive, BH1578 lux ind inactive, BoNT A protease inactive, Anthrax LF inh2 inactive and Bead autofluor inactive.
`Nc1nc(CSc2ncn(-c3ccccc3)n2)cs1` gave BoNT-F LC inh inactive, BH1578 lux ind inactive, BoNT A protease inactive, Anthrax LF inh2 inactive and Bead autofluor 22447.
Screening COc1cc(C(=O)Nc2ccc(N(C)C)cc2)c([N+](=O)[O-])cc1OC returned BoNT-F LC inh inactive, BH1578 lux ind inactive, BoNT A protease inactive, Anthrax LF inh2 inactive and Bead autofluor inactive.
For O=C(Cc1nc(-c2cnccn2)no1)NNC(=O)Nc1ccccc1 the results were BoNT-F LC inh inconclusive, BH1578 lux ind inactive, BoNT A protease inconclusive, Anthrax LF inh2 35 and Bead autofluor inactive.
c1ccc(Cn2nnc3c(N4CCCC4)ncnc32)cc1 was read as BoNT-F LC inh inactive, BH1578 lux ind inactive, BoNT A protease inactive, Anthrax LF inh2 inactive and Bead autofluor 16477.
Screening O=C1Nc2c(c(=O)[nH]c(=O)n2Cc2ccccc2)C1(NS(=O)(=O)c1ccccc1)C(F)(F)F (stereo not drawn) returned BoNT-F LC inh inactive, BH1578 lux ind inactive, BoNT A protease inactive, Anthrax LF inh2 inactive and Bead autofluor inactive.
Screening CCOC(=O)CC1COCCN1C(=O)CCc1nnc(-c2ccsc2)o1 (stereo not drawn) returned BoNT-F LC inh inactive, BH1578 lux ind inactive, BoNT A protease inactive, Anthrax LF inh2 inactive and Bead autofluor inactive.
O=C(Cn1nnc(-c2ccc(OCc3ccccc3F)cc2)n1)N1CCOCC1 was read as BoNT-F LC inh inactive, BH1578 lux ind inactive, BoNT A protease inactive, Anthrax LF inh2 inactive and Bead autofluor 22617.
For c1ccc2c(c1)oc1c(Nc3ccc4c(c3)OCO4)ncnc12 the results were BoNT-F LC inh inactive, BH1578 lux ind inactive, BoNT A protease inactive, Anthrax LF inh2 inactive and Bead autofluor inactive.
Cc1ccc(Cn2ccc(NC(=O)c3cc(-c4ccc5c(c4)OCO5)on3)n2)cc1 was read as BoNT-F LC inh inactive, BH1578 lux ind inactive, BoNT A protease inactive, Anthrax LF inh2 inactive and Bead autofluor inactive.
Screening O=[N+]([O-])c1ncccc1OCc1ccc(Br)cc1F returned BoNT-F LC inh inactive, BH1578 lux ind inactive, BoNT A protease inactive, Anthrax LF inh2 inactive and Bead autofluor inactive.
Screening CCOC(=O)c1oc2ccccc2c1CN1CCOCC1 returned BoNT-F LC inh inactive, BH1578 lux ind inactive, BoNT A protease inactive, Anthrax LF inh2 inactive and Bead autofluor 21460.
Screening COc1cccc2c1C(=O)c1ccc3ccccc3c1C2=O returned BoNT-F LC inh inactive, BH1578 lux ind inactive, BoNT A protease 34, Anthrax LF inh2 inactive and Bead autofluor inactive.
For C=CCOC(=O)c1cc(-c2ccc(/C=C3\C(=O)NC(=O)C(C#N)=C3C)o2)ccc1Cl the results were BoNT-F LC inh inactive, BH1578 lux ind inactive, BoNT A protease inactive, Anthrax LF inh2 inactive and Bead autofluor inactive.
For COCCNC(=O)CNC(=O)c1nn(-c2ccc(OC)c(Cl)c2)c(=O)c2ccccc12 the results were BoNT-F LC inh inactive, BH1578 lux ind inactive, BoNT A protease inactive, Anthrax LF inh2 inactive and Bead autofluor inactive.
Screening CC(C)N(C(=O)CN1C(=O)NC(c2ccccc2)(c2ccccc2)C1=O)C(C)C returned BoNT-F LC inh inactive, BH1578 lux ind inactive, BoNT A protease inactive, Anthrax LF inh2 inactive and Bead autofluor inactive.
For Cc1ccc(-c2csc(=S)n2CC(=O)OCC(=O)NC(C)C(C)C)cc1 (stereo not drawn) the results were BoNT-F LC inh inactive, BH1578 lux ind inactive, BoNT A protease inactive, Anthrax LF inh2 inactive and Bead autofluor 16450.
`COc1ccc(-c2nnc(SCC(=O)Nc3ccc(C)cc3)n2C)cc1` gave BoNT-F LC inh inactive, BH1578 lux ind inactive, BoNT A protease inactive, Anthrax LF inh2 inactive and Bead autofluor inactive.
Screening O=C(O)C1CCCCC1C(=O)NCc1ccccn1 (stereo not drawn) returned BoNT-F LC inh inactive, BH1578 lux ind inactive, BoNT A protease inactive, Anthrax LF inh2 inactive and Bead autofluor inactive.
Screening C=CCn1c(Cc2csc(N)n2)nnc1SCC(=O)Nc1ccccc1C(F)(F)F returned BoNT-F LC inh inactive, BH1578 lux ind inactive, BoNT A protease inactive, Anthrax LF inh2 inactive and Bead autofluor 23049.
For COC(=O)CCC(C)C1CCC2C3CCC4CC(O)CCC4(C)C3CC(O)C12C (stereo not drawn) the results were BoNT-F LC inh inactive, BH1578 lux ind inactive, BoNT A protease inactive, Anthrax LF inh2 inactive and Bead autofluor inactive.
CC(C)OC(=O)CSc1nnc(-c2ccc(Cl)cc2)n1N was read as BoNT-F LC inh inactive, BH1578 lux ind inactive, BoNT A protease inactive, Anthrax LF inh2 inactive and Bead autofluor 21439.
For O=C(COc1ccc2c(c1)OCO2)Nc1cccc(F)c1 the results were BoNT-F LC inh inactive, BH1578 lux ind inactive, BoNT A protease inactive, Anthrax LF inh2 inactive and Bead autofluor inactive.
Screening Cc1ccc(NC(=O)c2ccc(C#CC3(O)CCCCC3)cc2)cc1C returned BoNT-F LC inh inactive, BH1578 lux ind inactive, BoNT A protease inactive, Anthrax LF inh2 inactive and Bead autofluor 22190.
Screening CSc1nc2ccc(S(=O)(=O)N(C)C)cc2s1 returned BoNT-F LC inh inactive, BH1578 lux ind inactive, BoNT A protease inconclusive, Anthrax LF inh2 inactive and Bead autofluor 20777.
For Cc1cccc(OCCNC(=O)CCNS(=O)(=O)c2ccc3ccccc3c2)c1 the results were BoNT-F LC inh inactive, BH1578 lux ind inactive, BoNT A protease inactive, Anthrax LF inh2 inactive and Bead autofluor inactive.
